High-throughput results from PubChem BioAssay.
PINK1 expr mod = A Quantitative High throughput Screen to Identify Chemical Modulators of PINK1 Expression; PINK1 immunofluorescence, high-content cytometry, 24 h; Potency, µM (doses to about 76.6 µM), inactives show top-dose activation (PINK1 increase), most hits filed as activators; 410,000 tested, 0.2% active; active = well fitted activation curve with a large enough effect; inconclusive = small, poorly fitted or top-dose-only effect; cell line not stated here; note: % of control where 0% means no effect; nearly all actives have a fitted effect of over 65% in size
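Readout is PINK1 immunofluorescence, quantified alongside mitochondrial, cell and nuclear markers by laser-scanning microplate cytometry. Cells from a stable line were exposed to compound titrations (5 concentrations) for 24 hours, with CCCP controls.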
ClpP mod = qHTS Assay for Activators of ClpP. ATP-dependent Clp protease proteolytic subunit (Bacillus subtilis (strain 168)), P80244. Potency, µM (doses to about 57.5 µM), for inactives: at the top dose activity change, negative = active. 340,000 tested, 1.9% active. purified B. subtilis ClpP, FRET peptide cleavage, 20 min; active = well fitted falling curve with a large enough effect; inconclusive = small, poorly fitted or top-dose-only effect; inactive = no such curve, though single readings can be large or run the other way; note: the source files actives as falling curves though it sought activators and does not explain the sign; nearly all actives have a fitted effect of over 65% in size
Target sequence (P80244 whole entry, looked up): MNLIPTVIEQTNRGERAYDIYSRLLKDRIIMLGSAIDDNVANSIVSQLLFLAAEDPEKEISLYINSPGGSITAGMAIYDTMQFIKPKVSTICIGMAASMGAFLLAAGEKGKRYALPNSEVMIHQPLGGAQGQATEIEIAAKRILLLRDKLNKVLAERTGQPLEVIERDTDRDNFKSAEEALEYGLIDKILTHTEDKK
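ClpP 10 microg/mL final, pH 8 Tris/KCl buffer with BSA, glycerol, Tween-20; compound pinned in; FRET-FV substrate; RT 20 min; Ex320/Em430; ΔFRET vs ADEP 5.8 microM, DMSO, no enzyme.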
Epigenetic derep = Quantitative High-Throughput Screen for Regulators of Epigenetic Control; murine LDR cells, GFP reporter derepression, 30 h; Potency, µM (highest dose often 53.9 µM), inactives show at the highest dose GFP activation, most hits filed as activators; 280,000 tested, 0.2% active; note: % of control where 0% means no effect; nearly all actives have a fitted effect of over 60% in size
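Derepression of a silenced CMV-GFP reporter in murine LDR cells is scored by enumerating GFP-positive cells with a laser-scanning microplate cytometer after 30 hours of treatment at 37 C.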
VP16 counter = VP16 counterscreen qHTS for inhibitors of ROR gamma transcriptional activity; Drosophila S2 Gal4-VP16 UAS-luciferase, luminescence, 20 h; Potency, µM (titrated, usually from 53.6 µM), without a hit: at the top dose activity, negative = inhibition, hits mostly inhibitors; 310,000 tested, 3.5% active; AID 2546, 2010;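 note: Gal4-VP16 expression switched on by copper sulfate through the metallothionein promoter; % is set by controls: 0 for no effect and ±100 for the full control effect; nearly all actives have a fitted effect of over 50% in size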
RORgamma inh = qHTS for inhibitors of ROR gamma transcriptional activity. Potency, µM (top dose mostly 53.6 µM), without a hit: at the top dose activity change, negative = inhibition, hits mostly inhibitors. Nuclear receptor ROR-gamma (Mus musculus), P51450. 310,000 tested, 5.4% active. Drosophila S2 Gal4-RORgamma UAS-luciferase reporter, 20 h. AID 2551, 2010; note: % is set by controls: 0 for no effect and ±100 for the full control effect; nearly all actives have a fitted effect of over 60% in size
Target sequence (P51450 whole entry, looked up, the tested form may be a part): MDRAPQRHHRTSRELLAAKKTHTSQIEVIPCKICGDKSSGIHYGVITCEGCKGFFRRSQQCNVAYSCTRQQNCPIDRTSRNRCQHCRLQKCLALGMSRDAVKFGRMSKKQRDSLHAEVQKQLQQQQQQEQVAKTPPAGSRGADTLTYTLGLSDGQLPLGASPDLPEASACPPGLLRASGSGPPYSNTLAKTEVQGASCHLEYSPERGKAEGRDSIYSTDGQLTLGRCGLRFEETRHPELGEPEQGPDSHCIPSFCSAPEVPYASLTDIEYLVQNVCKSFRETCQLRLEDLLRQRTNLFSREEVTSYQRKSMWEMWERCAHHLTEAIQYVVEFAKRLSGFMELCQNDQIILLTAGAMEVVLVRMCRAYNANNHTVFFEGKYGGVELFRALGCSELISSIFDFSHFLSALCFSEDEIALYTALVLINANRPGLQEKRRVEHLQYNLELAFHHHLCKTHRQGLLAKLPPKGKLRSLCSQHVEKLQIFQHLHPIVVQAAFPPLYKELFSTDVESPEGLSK
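Drosophila S2 cells stably expressing Gal4-DBD/mouse RORγ fusion under metallothionein promoter plus UAS-luciferase; compound 1 h, then 700 uM CuSO4 induction for 20 h at ambient temperature; inhibition read as reduced luminescence.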
Sfp inh = qHTS Assay for Inhibitors of Bacillus subtilis Sfp phosphopantetheinyl transferase (PPTase); Biochemical Sfp PPTase activity, qHTS; 310,000 tested, 3.5% active; 4'-phosphopantetheinyl transferase ffp (Bacillus subtilis), Q9F4F7; Potency, µM, for the others: largest response in the series, negative = inhibition, hits mostly inhibitors;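 note: the enzyme is Sfp with the accession as filed and its product quenches rhodamine fluorescence; 0% = enzyme reaction without inhibitor and -100% = no enzyme wells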
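Fluorescence-quenching assay with 15 nM Sfp, 5 uM rhodamine-CoA and 12.5 uM BHQ-2-labelled ybbR peptide in pH 7.6 Hepes/MgCl2 buffer. Enzyme was pre-incubated with compound for 15 min at room temperature. Rate was taken from the 30-min fluorescence change (525/598 nm).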
* hit, by the source's call; ? = inconclusive; / = no result shown; ! = repeats disagree; [ ] = another dose, or the depositor's remark. A selection: hits, their analogues and other compounds. The true share with any hit is near 8.1%. Unless noted, calls come from the whole dose curve; as a rule, active = well fitted curve in the direction sought with a large enough effect; inconclusive = small, poorly fitted or top-dose-only effect, or another doubt; inactive = no such curve, though single readings can be large; an effect the other way counts as inactive or inconclusive. Potency is the fitted concentration of half-maximal effect.

SMILES	PINK1 expr mod	ClpP mod	Epigenetic derep	VP16 counter	RORgamma inh	Sfp inh
O=C(NCc1nnc2n1CCN(Cc1cc3c(cc1Cl)OCO3)CC2)c1cccc(F)c1	-0.5%	/	/	/	/	/
CCN(CC)CCNc1cc(C)nc2c1C(=O)C(=O)C=C2N1CCCCC1	-0.2%	-0.2%	1.6%	-2.8%	5.01µM*	9.0%
COc1cccc(NC(=O)c2c(C)oc3nc(C)nc(N4CCCC4)c23)c1	10.9%	-0.8%	-1.3%	/	/	/
COc1cc(OC)c(/C=N/NC(=O)c2ccncc2)cc1Br	0.1%	/	1.5%	8.8%	1.1%	8.4%
NC(=S)N/N=C/C=C/c1ccccc1	-2.0%	2.5%	?	?	2µM*	2.2%
Cc1cc(N/N=C/c2ccc(O)cc2O)c2ccccc2n1	-0.8%	3.5%	/	?	?	18.2%
COc1ccc(OCC(=O)NC2CC(=O)N(c3ccc4c(c3)OCCO4)C2)cc1 (stereo not drawn)	0.3%	0.3%	2.1%	/	/	/
CC(/C=N/n1c(COc2ccccc2)n[nH]c1=S)=C\c1ccco1	4.0%	/	0.0%	-19.1%	7.08µM*	-12.2%
CC(CCc1ccccc1)NC(=O)CSc1n[nH]c(-c2ccc(F)cc2)n1 (stereo not drawn)	4.0%	2.0%	1.2%	/	/	/
CCOc1ccc(CN(CCC#N)C(=S)NC(=O)c2ccccc2)cc1	0.2%	0.8%	0.0%	0.447µM*	0.398µM*	-3.0%
CC(C)CNc1ncnc2oc(-c3ccco3)c(-c3ccco3)c12	0.6%	4.4%	/	/	/	/
O=C(Cn1ncn2c(cc3ccccc32)c1=O)NCc1ccco1	/	-16.4%	-1.9%	-9.3%	5.62µM*	22.4µM*
CC(C)c1ccc2c(c1)CCC1C(C)(CN)CCCC21C (stereo not drawn)	-3.8%	/	0.0%	3.0%	29.4%	11.2µM*
COc1ccccc1N(C)c1cc2c(c3c1ccn3C)C1CCC2C1 (stereo not drawn)	2.0%	31.6µM*	/	/	/	/
Cc1ccc(-c2nc(=S)c3c(n2CC2CCCO2)CC(C)(C)OC3)cc1 (stereo not drawn)	1.4%[38.3 µM]	0.5%	-2.4%	-8.2%	21.7%	-10.9%
CN(c1ccccc1)S(=O)(=O)CS(=O)(=O)N(C)c1ccccc1	-0.6%	-2.8%	/	/	/	/
CCC1(CC)NC(=S)NC1=S	1.0%	28.2µM*	/	/	/	/
O=C(NNC(=S)NCc1ccco1)c1ccccc1Br	1.2%	1.4%	/	-20.1%	0.891µM*	17.5%
Clc1ccc[n+](CCCCC[n+]2cccc(Cl)c2)c1	/	-14.9%	/	/	/	/
CCOCc1nnc(NC(=O)c2cc(Cl)ccc2OC)s1	1.0%	-26.9%	0.0%	-4.1%	35.0%	35.5µM*
O=C(Nc1ccc2nccnc2c1)N1CCCCCC1	1.7%	-23.7%	/	/	/	/
N#CC(C#N)=C1SC(=Nc2ccccc2)C(=Nc2ccccc2)N1c1ccccc1	31.6µM*	7.9%	/	/	/	/
COc1ccccc1N1C(=O)CC(Nc2ccc(N3CCOCC3)cc2)C1=O (stereo not drawn)	0.0%	-1.1%	-1.1%	1.8%	-5.0%	79.4µM*
COc1ccc(CNC(=O)c2ccc3c(c2)N(C)C(=O)CS3=O)cc1 (stereo not drawn)	-3.7%	1.7%	0.8%	1.0%	-17.1%	44.7µM*
COc1ccc(-c2nn(-c3ccccc3)cc2/C=N/Nc2ccc(S(N)(=O)=O)cc2[N+](=O)[O-])cc1OC	-0.4%	/	-0.3%	?	?	15.3%
SMILES	PINK1 expr mod	ClpP mod	Epigenetic derep	VP16 counter	RORgamma inh	Sfp inh
CCN(c1ccccc1)S(=O)(=O)c1ccc(OCc2c(C)noc2C)cc1	-1.5%	0.4%	0.0%	7.0%	-6.1%	8.5%
Oc1[nH]c(N=C2N=c3ccccc3=N2)c2ccccc12	-1.4%	0.0%	12.6µM*	2.51µM*	0.501µM*	6.3%
CCOC(=O)c1cc(-c2ccccc2)n(-c2cccc(C(=O)Nc3cccc(SC)c3)c2)c1C	2.8%	?	0.0%	/	/	/
NC(=O)c1sc(=S)n2c1[nH]c(=O)c1sccc12	1.1%	/	-0.6%	-18.5%	7.9%	39.8µM*
Cc1ccc(S(=O)(=O)N(C)c2ccc(OCC(=O)OCc3cccc(Br)c3)cc2)cc1	0.5%	-0.6%	/	/	/	/
CNC(=S)N(Cc1cccs1)Cc1cc2cc(OC)c(OC)cc2[nH]c1=O	3.3%	25.1µM*	0.0%	-2.3%	20.0%	5.8%
Cc1nc(N)sc1-c1csc(Nc2ccccn2)n1	-2.3%	-2.8%	0.3%	-2.5%	?	56.2µM*
CCCCN1CCCc2cc(CN(CCCN3CCOCC3)C(=O)Nc3ccc(CC)cc3)ccc21	3.0%	-3.5%	1.1%	/	/	/
CCc1ccc(NC(=O)CSc2nc3nccnc3c(=O)n2CCc2c[nH]c3ccccc23)cc1	0.4%	3.1%	0.0%	/	/	/
O=C1c2ccccc2NC(c2cccc(Cl)c2)N1N=C1CCCCCC1 (stereo not drawn)	-0.5%	20µM*	-4.6%	-12.2%	44.8%	7.9%
O=C(NC(=S)Nc1nc2c(ccc3ccccc32)s1)c1cccs1	3.9%	1.4%	1.1%	3.16µM*	2.51µM*	-10.8%
Cc1cnc(NC(=O)COc2ccccc2Cl)s1	5.2%[38.3 µM]	0.2%	-0.9%	7.94µM*	7.08µM*	18.1%
COc1cccc(C(=O)Nc2ccccc2)c1	3.3%	1.5%	-2.1%	3.7%	14.8%	1.1%
Cc1cccc(-c2nc(C)c(CCNC(=O)C(=O)Nc3ccccc3C#N)s2)c1	8.2%	-0.5%	?	/	/	/
CC(C)CC(C)c1cc(N)nc2nc3ccccc3n12 (stereo not drawn)	-1.3%	/	-0.4%	-12.1%	15.8µM*	-2.1%
CCOC(=O)c1cnc2ccc(OCC)cc2c1NCc1ccccc1	?	?	0.9%	5.01µM*	2.82µM*	31.6µM*
COc1cc2cc(CN(Cc3cccs3)C(=S)Nc3ccc(C)cc3)c(=O)[nH]c2cc1OC	1.2%	?	?	?	-1.0%	1.1%
COc1ccc(/C=C(/C#N)C(=O)Nc2cc(C)ccc2C)cc1C(=O)O	2.2%	25.1µM*	-1.2%	?	?	?
CCOC(=O)c1c(C)oc2nc(C)nc(Nc3cc(C)cc(C)c3)c12	0.1%	-0.2%	-0.4%	/	/	/
CC(=O)N(CCC(Cc1ccccc1)c1ccco1)Cc1ccco1 (stereo not drawn)	0.2%	-0.1%	-1.1%	-11.5%	?	44.7µM*
